Assay outcomes as filed in PubChem BioAssay.
ELG1 genotoxic: inducers of genotoxicity in HEK293T ELG1-luciferase cells | Potency, µM (series often up to 46 µM), without a hit: at the highest dose activity change, positive = activation, usual class: activators | HEK293T ELG1-luciferase reporter, luminescence, 16 h | 330,000 compounds, 1.3% hits; also: % of control where 0% means no effect; nearly all actives have a fitted effect of over 60% in size
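DMSO vehicle served as control against compound-treated ELG1-luciferase HEK293T cells; exposure lasted 16 hr at 37 °C and 5% CO2, followed by ONE-Glo luminescence detection after 30 min.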
SMN2 splice up: increases expression of the SMN2 splice variant; 210,000 compounds, 2.8% hits; Potency, µM (highest dose often 46.1 µM), inactives show top-dose activity change, positive = activation, most hits filed as activators; HEK293 SMN2-luciferase splicing reporter, luminescence, 30-36 h; also: % of control where 0% means no effect; nearly all actives have a fitted effect of over 55% in size
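qHTS luciferase splicing reporter: luminescence rises when SMN2 exon 7 is included in transfected HEK293 cells. Compound exposure lasted 30-36 h at 37C, with 4.5 mM final sodium butyrate as control, followed by a ONE-Glo read.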
Luc counter: Kinase-Glo luciferase inhibition (counter-screen). Potency, µM (titrated, usually from 38.3 µM), without a hit: at the highest dose activity change, negative = inhibition, usual class: inhibitors. AID 1379. 200,000 compounds, 0.28% hits. Q27757. Kinase-Glo luciferase, ATP luminescence, 8 min; also: % is scaled to controls: 0 for no effect and ±100 for the full control effect; nearly all actives have a fitted effect of over 60% in size
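Light output from Kinase-Glo luciferase with luciferin and 10 uM ATP in 50 mM imidazole pH 7.2, KCl, MgCl2, Tween 20, BSA; compound pin-delivered, 8-min ambient incubation, then luminescence read.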
Rab9 prom act: activators of Rab9 promoter; 320,000 compounds, 2.8% hits; Huh7 Rab9 promoter-luciferase reporter, luminescence, 24 h; Potency, µM (doses to about 9.22 µM), inactives show at the top dose activation, negative = inhibition, hits mostly activators; also: % of control where 0% means no effect; nearly all actives have a fitted effect of over 60% in size
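Rab9 promoter-driven luciferase in stably transfected Huh7 cells; 1500 cells/well rested 2 h, exposed to compound in DMSO for 24 h at 37 °C, 5% CO2. Luminescence read 10 min after adding luciferase reagent at ambient temperature.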
FLuc counter: counter-screen for miR-21 project: firefly luciferase inhibitors or activators. 360,000 compounds, 6.9% hits. P08659. purified FLuc, Km substrates, luminescence inhibition. Potency, µM (highest dose often 57.5 µM), inactives show at the highest dose activity change, negative = inhibition, most hits filed as inhibitors;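 also: plate controls were vehicle for no effect and reference inhibitor for full effect; nearly all actives have a fitted effect of over 55% in size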
Target sequence (P08659 whole entry, looked up): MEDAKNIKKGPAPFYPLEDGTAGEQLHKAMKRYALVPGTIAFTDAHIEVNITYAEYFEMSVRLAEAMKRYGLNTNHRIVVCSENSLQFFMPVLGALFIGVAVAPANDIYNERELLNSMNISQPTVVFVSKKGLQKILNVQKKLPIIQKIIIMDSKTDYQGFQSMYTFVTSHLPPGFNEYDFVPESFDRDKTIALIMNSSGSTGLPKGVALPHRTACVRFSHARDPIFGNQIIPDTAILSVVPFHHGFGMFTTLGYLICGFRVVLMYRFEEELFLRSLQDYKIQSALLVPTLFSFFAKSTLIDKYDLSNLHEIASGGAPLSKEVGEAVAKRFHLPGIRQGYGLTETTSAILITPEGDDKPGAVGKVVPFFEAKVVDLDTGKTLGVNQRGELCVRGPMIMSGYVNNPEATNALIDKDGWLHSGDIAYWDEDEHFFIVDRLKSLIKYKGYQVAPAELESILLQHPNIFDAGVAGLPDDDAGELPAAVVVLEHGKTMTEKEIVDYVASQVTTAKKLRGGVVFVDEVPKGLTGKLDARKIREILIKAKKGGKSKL
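Purified P. pyralis luciferase, 10 nM final, with Km-level 10 uM D-luciferin and 10 uM ATP in 50 mM Tris acetate pH 7.5, 10 mM Mg acetate, 0.01% Tween-20, 0.05% BSA; 6-point qHTS titration about 60 µM downward; luminescence read.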
NPC1 prom act: activators of NPC1 promoter | 320,000 compounds, 2.4% hits | Potency, µM (highest dose often 9.22 µM), for the others: at the top dose activation, hits mostly activators | Huh7 NPC1 promoter luciferase reporter, 24 h | AID 485313; also: % of control where 0% means no effect; nearly all actives have a fitted effect of over 60% in size
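Luminescence from an NPC1 promoter-driven luciferase reporter in stably transfected Huh7 cells was measured after 24 h compound treatment at 37 °C, followed by 10 min ambient incubation with luciferase detection reagent.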
An asterisk follows results filed as active; ? = inconclusive; . = not tested or not shown; [ ] = another dose, or the depositor's remark. Shown are actives, neighbours in structure and some others; about 7.5% of the full set was active somewhere. Calls follow the shape of the dose curve; as a rule, active = well fitted curve in the direction sought with a large enough effect; inconclusive = small, poorly fitted or top-dose-only effect, or another doubt; inactive = no such curve, though single readings can be large; an effect the other way counts as inactive or inconclusive. Potency is read from the fitted curve at half-maximal effect.

SMILES	ELG1 genotoxic	SMN2 splice up	Luc counter	Rab9 prom act	FLuc counter	NPC1 prom act
O=C(COC(=O)c1ccncc1)c1ccc(Br)cc1	-1.5%	.	-1.4%	-4.4%	7.57µM*	-0.8%
Clc1cc(Cl)c2nc(N3CCCCC3)sc2c1	?	?	-8.0%	3.98µM*	8.49µM*	2.82µM*
CCOC(=O)c1nn(-c2ccc(Cl)cc2C)ccc1=O	4.9%	.	.	-0.3%	-1.3%	-0.8%
O=C(NC1CC1)C1CCCN1S(=O)(=O)c1ccc2ccccc2c1 (stereo not drawn)	-0.6%	11.2µM*	-1.0%	-6.2%	0.5%	-4.2%
CCOC(=O)c1cccc(COC(=O)c2cccc(-c3nnc(-c4ccccc4)o3)c2)c1	?	3.55µM*	0.0%	1.26µM*	10.7µM*	2µM*
COc1cccc(/C=N/NC(=O)c2cc3c(OC)cccc3[nH]2)c1O	-2.0%	-109.4%	-2.1%	-35.8%	-18.7%	-27.4%
CCc1c(C(=O)Nc2ccc(OC)cc2)[nH]c(C)c1C(C)=O	3.2%	22.4µM*	-3.8%	21.3%	?	13.8%
Cc1ccc(/C(N)=N/OC(=O)C(C)c2ccc([N+](=O)[O-])cc2)cc1 (stereo not drawn)	2.3%	.	.	-3.4%	-1.9%	-0.6%
CCCn1c(=O)c(C(=O)Nc2ncccc2O)c(O)c2ccccc21	-10.7%	.	.	0.7%	-3.3%	6.5%
COc1ccccc1NC(=S)NNC(=O)c1ccc(Cl)cc1Cl	4.2%	15.8µM*	0.8%	27.7%	10.7µM*	11.7%
CCOC(=O)c1[nH]c2ccc(OC)cc2c1NC(C)=O	-1.2%	-2.7%	0.8%	-10.7%	-6.8%	5.7%
Cc1sc(NC(=O)c2ccco2)c(CN2CCN(c3ccc(F)cc3)CC2)c1C	-2.8%	-20.5%	-4.1%	0.0%	?	0.3%
Cc1cc(C(N)=O)c2ccccc2n1	-0.2%	1.7%	2.4%	5.7%	1.7%	0.4%
CC(=O)/C=C(\C)Nc1ccc(-c2cnc(-c3ccccc3)o2)cc1	2µM*	3.98µM*	-26.7%	0.447µM*	1.9µM*	1µM*
COc1ccccc1-n1cnc2cc(NC(C)=O)ccc21	10.7%	17.3%	-1.1%	0.7%	1.0%	-1.1%
c1ccc2c(c1)oc1c(NCCN3CCOCC3)ncnc12	6.8%	-4.4%	0.5%	3.7%	-12.1%	14.1%
O=C(Nc1ccc2c(c1)OCCO2)c1ccc(Br)s1	1.46µM*	1.12µM*	-6.6%	1.58µM*	0.675µM*	3.55µM*
COCCN1CCN(C(=O)c2cc(COc3cc(C)ccc3C)on2)CC1	?	.	.	2.24µM*	13.5µM*	?
COc1ccc(OC)c(/C=C2\SC(=S)N(N3CCOCC3)C2=O)c1	-0.8%	.	.	15.8%	-18.1%	-1.4%
CCN(CC)S(=O)(=O)c1cccc(C(=O)Nc2sc3c(c2C#N)CCC(C)C3)c1 (stereo not drawn)	.	11.2%	.	.	?	.
CCCC(=O)c1ccc(-c2ccccc2)cc1	?	?	1.3%	-0.1%	16.9µM*	5.9%
Cc1c(C(=O)Nc2ccc(Cl)cn2)oc2ccccc12	?	?	-1.6%	20.7%	-6.5%	27.9%
O=C1NC(=S)N/C1=C\C=C\c1ccccc1	17.4%	.	.	24.5%	?	22.9%
O=C(CSc1nc2ccccc2s1)N/N=C/c1ccc(C(=O)O)cc1	1.4%	11.7%	2.4%	-1.7%	26.9µM*	-1.4%
COc1ccc(/C=N/NC(=O)CCc2ccccc2)cc1O	3.0%	-5.7%	-4.7%	6.2%	-14.1%	-0.7%
CCCCCCCCC/C=C/CC1CC(=O)OC1=O (stereo not drawn)	.	-27.4%	.	.	.	.
CCN(CC)c1ccc(/C=C/c2nc3ccccc3s2)cc1	0.461µM*	-89.7%	-11.6%	3.7%	0.601µM*	?
CC(C)C(=O)Nc1ccc(-c2nnc(-c3ccccc3)o2)cc1	?	.	.	0.316µM*	2.39µM*	0.316µM*
